In the supplement of paper PMC11732987, “Enantioselective OTUD7B fragment discovery through chemoproteomics screening and high-throughput optimisation” (Communications Chemistry, 2025):

Key:
Assay in all cases: log2 ratio of Biotin-Ahx-Ub-VS probe labelling (fragment/DMSO); higher = less target engagement (more negative = stronger competition), active = hit call of the paper (q ≤ 0.05, log2 ratio ≤ -1)
Settings in all cases: compound concentration: 200 uM; treatment time: 3 h
[1] = molecular target: T1, USP19 (UniProt O94966)
T1 sequence (whole entry): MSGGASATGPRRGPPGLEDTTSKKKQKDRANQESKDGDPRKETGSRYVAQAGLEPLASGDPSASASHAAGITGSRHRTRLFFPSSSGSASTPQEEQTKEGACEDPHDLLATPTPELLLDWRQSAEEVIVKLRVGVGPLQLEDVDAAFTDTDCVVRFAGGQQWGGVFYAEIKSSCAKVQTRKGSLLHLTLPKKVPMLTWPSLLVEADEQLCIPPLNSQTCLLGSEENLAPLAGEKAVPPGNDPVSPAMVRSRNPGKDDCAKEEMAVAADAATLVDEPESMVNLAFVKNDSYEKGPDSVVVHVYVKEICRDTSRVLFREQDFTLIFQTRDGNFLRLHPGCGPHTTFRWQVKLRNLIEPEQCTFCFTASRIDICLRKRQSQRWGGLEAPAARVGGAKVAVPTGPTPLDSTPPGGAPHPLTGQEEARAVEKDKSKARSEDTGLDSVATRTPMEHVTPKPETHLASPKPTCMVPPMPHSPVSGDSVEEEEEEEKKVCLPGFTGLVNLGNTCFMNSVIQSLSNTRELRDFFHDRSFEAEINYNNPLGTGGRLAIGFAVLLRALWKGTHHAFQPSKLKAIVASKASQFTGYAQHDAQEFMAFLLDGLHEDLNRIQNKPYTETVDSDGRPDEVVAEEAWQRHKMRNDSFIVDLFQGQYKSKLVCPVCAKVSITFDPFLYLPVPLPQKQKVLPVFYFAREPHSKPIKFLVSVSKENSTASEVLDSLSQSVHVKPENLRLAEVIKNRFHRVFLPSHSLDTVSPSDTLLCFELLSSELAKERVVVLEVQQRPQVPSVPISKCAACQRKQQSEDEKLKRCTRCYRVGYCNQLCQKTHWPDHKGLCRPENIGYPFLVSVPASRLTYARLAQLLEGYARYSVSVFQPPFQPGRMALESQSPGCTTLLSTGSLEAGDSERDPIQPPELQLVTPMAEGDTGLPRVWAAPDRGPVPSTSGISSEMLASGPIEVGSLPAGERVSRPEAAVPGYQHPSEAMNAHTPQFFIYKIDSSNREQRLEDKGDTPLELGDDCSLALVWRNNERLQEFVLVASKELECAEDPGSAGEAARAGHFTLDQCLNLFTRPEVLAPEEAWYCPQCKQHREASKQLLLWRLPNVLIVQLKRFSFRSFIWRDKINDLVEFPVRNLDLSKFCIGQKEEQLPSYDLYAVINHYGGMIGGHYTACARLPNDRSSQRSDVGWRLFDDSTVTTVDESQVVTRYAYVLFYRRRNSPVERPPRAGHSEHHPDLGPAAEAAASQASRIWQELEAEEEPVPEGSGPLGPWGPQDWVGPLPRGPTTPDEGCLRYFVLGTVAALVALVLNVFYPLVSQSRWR
How it was run: (§1)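 Labelled DUBs were enriched with NeutrAvidin, digested with LysC and trypsin, and run by diaPASEF LC-MS/MS. The labelling used Biotin-Ahx-Ub-VS at 0.5 µM final for 1 h on HEK293T lysate (495 µg per sample) previously treated in triplicate with fragment at 200 µM or vehicle for 3 h. Values are average log2 fragment/vehicle ratios by unpaired t-test on global-median-normalised Spectronaut quantities of proteins with ≥2 unique peptides.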

[2] = molecular target: T2, USP22 (UniProt Q9UPT9)
T2 sequence (whole entry): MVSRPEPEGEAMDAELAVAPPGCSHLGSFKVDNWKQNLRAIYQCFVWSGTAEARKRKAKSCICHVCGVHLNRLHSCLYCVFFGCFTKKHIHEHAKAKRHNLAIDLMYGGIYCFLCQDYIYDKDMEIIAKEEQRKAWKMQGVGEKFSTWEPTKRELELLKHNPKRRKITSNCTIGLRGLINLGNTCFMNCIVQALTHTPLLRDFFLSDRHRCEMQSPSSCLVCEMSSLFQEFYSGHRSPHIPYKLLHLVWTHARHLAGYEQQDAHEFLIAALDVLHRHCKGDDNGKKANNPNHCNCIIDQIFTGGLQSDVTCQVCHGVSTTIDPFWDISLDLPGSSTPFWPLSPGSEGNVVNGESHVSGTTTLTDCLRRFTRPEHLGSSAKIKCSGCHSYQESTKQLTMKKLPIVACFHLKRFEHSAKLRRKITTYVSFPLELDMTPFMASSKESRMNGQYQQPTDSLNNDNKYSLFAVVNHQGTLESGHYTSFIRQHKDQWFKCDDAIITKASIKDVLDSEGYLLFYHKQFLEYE
How it was run: as §1

[3] = molecular target: USP24 (UniProt Q9UPU5)
USP24, sequence (Q9UPU5 whole entry): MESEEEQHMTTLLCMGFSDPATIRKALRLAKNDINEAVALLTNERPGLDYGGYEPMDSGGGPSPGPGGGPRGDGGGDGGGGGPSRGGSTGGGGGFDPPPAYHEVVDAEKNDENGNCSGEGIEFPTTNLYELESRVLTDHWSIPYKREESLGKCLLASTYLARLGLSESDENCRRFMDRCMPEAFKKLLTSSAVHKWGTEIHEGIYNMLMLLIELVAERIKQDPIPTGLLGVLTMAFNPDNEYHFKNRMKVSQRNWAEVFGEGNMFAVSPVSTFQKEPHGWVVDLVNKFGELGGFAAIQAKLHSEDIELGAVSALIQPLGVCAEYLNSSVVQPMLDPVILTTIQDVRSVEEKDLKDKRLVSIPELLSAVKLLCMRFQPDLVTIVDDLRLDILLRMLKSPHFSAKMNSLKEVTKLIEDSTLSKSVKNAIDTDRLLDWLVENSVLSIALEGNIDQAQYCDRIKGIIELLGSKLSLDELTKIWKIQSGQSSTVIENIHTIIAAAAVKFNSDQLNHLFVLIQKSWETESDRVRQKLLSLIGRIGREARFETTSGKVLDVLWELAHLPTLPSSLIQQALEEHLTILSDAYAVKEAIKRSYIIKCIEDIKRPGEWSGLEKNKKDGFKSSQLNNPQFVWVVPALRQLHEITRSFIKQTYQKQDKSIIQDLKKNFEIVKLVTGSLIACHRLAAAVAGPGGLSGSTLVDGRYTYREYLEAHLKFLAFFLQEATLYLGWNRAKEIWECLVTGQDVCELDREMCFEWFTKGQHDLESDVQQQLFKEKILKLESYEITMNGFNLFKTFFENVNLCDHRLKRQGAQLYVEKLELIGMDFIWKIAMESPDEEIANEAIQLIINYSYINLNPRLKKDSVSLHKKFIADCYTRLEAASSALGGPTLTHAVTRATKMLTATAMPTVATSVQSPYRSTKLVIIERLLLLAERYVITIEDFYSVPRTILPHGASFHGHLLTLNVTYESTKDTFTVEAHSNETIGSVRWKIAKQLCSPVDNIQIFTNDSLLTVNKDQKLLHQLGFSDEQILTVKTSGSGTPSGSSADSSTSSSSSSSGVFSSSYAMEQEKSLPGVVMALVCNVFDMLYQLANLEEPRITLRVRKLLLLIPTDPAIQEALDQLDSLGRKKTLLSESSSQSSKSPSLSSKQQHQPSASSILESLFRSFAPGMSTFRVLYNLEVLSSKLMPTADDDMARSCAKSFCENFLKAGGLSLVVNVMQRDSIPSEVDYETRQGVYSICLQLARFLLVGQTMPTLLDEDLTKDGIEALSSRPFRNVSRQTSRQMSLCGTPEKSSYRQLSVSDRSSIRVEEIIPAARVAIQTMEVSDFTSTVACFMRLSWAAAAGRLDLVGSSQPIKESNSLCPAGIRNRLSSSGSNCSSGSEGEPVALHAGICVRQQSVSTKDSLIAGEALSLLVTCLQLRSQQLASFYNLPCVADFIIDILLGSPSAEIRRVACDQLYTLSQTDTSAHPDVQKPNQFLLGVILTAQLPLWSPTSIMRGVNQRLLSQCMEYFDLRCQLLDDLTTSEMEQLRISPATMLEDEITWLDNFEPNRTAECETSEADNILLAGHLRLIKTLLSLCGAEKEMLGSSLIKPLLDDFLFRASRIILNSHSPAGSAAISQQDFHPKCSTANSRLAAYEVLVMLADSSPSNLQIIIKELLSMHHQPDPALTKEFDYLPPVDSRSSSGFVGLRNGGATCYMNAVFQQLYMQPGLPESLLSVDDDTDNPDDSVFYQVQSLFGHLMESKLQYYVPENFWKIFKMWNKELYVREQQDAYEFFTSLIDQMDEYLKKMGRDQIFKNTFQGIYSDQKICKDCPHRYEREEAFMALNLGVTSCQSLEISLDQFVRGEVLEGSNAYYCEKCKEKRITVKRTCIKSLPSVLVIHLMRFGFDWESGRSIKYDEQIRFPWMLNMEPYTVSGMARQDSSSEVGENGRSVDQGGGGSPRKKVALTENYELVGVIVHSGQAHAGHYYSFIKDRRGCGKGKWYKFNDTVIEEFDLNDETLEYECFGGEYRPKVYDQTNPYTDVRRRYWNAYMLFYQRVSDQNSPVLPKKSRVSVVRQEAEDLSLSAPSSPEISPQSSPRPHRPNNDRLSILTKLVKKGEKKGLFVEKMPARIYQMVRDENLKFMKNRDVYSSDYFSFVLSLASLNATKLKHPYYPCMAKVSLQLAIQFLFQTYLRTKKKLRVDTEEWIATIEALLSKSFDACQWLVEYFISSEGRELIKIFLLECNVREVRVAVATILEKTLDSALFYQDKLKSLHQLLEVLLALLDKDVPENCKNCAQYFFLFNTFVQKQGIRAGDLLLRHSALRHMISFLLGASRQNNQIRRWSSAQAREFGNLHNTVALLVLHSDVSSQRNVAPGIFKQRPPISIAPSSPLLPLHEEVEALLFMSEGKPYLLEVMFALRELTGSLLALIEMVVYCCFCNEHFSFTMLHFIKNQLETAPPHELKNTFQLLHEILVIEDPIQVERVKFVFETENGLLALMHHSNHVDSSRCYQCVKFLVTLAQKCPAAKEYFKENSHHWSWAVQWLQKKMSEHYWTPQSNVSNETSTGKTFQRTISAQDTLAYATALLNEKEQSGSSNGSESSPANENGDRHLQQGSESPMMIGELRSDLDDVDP
How it was run: as §1

[4] = molecular target: T3, USP25 (UniProt Q9UHP3)
T3 sequence (whole entry): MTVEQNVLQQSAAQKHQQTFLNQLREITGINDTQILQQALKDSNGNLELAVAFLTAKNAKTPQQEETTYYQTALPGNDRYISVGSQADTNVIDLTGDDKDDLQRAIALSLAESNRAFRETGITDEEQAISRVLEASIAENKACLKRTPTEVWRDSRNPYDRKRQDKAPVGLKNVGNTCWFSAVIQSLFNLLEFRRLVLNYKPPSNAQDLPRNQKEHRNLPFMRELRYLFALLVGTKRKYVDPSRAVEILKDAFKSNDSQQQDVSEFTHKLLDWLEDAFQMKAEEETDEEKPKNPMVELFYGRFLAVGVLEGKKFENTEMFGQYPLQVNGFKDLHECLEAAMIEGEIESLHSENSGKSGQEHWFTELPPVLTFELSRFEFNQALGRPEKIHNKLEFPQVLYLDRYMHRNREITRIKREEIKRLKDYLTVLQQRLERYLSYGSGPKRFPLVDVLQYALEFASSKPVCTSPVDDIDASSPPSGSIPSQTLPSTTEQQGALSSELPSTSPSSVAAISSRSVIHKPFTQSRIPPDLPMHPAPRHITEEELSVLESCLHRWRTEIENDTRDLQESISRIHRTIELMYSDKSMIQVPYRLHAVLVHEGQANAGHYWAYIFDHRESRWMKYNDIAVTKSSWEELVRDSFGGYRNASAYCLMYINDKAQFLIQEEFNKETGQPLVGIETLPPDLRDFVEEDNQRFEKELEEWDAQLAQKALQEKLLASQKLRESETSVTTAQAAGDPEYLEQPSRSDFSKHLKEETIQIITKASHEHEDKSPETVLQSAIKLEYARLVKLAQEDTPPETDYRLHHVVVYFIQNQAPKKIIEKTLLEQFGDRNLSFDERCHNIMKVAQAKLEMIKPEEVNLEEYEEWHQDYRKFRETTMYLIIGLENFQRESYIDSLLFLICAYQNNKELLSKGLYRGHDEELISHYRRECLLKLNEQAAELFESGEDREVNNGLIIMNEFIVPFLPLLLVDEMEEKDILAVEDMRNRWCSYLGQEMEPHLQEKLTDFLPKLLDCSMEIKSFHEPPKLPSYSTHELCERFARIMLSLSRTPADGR
How it was run: as §1

[5] = molecular target: T4, USP28 (UniProt Q96RU2)
T4 sequence (whole entry): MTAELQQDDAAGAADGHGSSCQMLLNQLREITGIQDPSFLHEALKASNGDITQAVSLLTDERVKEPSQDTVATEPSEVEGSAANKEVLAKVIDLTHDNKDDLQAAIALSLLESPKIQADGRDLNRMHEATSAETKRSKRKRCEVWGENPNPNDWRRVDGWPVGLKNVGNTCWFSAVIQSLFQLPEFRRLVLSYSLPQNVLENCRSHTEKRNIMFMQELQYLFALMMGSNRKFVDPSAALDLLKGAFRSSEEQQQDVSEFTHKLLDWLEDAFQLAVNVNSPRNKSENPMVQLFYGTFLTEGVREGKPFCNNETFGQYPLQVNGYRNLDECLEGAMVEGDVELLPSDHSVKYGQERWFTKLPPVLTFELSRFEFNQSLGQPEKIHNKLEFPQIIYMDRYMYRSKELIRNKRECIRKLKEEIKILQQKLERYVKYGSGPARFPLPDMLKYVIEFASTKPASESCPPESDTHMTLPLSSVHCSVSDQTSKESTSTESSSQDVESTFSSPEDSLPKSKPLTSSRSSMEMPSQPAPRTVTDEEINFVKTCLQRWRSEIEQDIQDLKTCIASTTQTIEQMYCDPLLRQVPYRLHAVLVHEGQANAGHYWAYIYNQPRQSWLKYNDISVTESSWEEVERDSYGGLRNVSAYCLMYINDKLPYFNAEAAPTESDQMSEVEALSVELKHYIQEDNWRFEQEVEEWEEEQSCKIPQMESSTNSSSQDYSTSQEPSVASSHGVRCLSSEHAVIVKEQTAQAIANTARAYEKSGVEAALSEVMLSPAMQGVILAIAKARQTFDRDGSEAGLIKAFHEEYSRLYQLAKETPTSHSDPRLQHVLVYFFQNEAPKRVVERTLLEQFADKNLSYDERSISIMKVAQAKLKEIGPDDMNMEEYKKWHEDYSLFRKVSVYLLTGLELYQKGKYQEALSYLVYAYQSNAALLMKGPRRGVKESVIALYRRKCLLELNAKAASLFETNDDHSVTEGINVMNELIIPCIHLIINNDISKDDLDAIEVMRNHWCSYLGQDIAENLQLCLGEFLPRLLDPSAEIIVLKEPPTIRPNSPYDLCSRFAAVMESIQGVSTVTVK
How it was run: as §1

Measured: log2 ratio of Biotin-Ahx-Ub-VS probe labelling

O=C(CCl)N1CCOC2(CCC2)C1
inactive: [1] 0.0251 | [2] 0.184 | [3] -0.0132 | [4] -0.216 | [5] -0.0963
